Data from publication PMC10726135, “HNF4α isoforms regulate the circadian balance between carbohydrate and lipid metabolism in the liver”.
Whole data set: some 18,000 sequences, median “log2 normalized intensity” near 0.36, cut for the highest 2% near 7.3. Shown is part of a subset that was picked to be rich in the highest values.

Biological target: T1, HNF4alpha8 (COS-7 nuclear extract) (Homo sapiens, UniProt P41235-5 1-452)
T1 sequence: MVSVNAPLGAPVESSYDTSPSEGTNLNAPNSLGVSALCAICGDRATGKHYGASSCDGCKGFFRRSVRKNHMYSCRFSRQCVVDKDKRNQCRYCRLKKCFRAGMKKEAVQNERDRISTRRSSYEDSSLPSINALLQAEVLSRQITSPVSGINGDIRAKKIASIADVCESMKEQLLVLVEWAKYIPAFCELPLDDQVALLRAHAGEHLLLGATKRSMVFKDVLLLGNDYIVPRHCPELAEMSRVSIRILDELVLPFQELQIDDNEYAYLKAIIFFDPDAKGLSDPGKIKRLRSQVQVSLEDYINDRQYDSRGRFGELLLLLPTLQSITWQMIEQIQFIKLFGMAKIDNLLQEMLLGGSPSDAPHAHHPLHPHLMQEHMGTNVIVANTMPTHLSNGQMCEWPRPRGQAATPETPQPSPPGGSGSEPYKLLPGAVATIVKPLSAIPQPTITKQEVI
Assay: protein-binding microarray; COS-7 nuclear extract on double-stranded Agilent 4x180k PBM; binding buffer, salt, pH and temperature not given in the material; high values mean tight binding
Conditions: chain copies: 2; label: 3' end of strand 1 on the slide; dsDNA, one strand shown
Outline: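 Binding signal is the background-corrected, normalized gProcessedSignal calculated by Agilent software. It was measured by applying nuclear extracts of COS-7 cells transiently transfected with a human HNF4α isoform expression vector to a custom Agilent SurePrint G3 4x180k array of ~44,000 double-stranded ~60-nt test sequences in quadruplicate, then imaging bound HNF4α on an Agilent G2565CA scanner at 2-µm resolution.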

In order of rising binding signal:
1. ATGACCCAAACTTCACAAAAATGAGTGCAAGCCTAGGGAGATTAGAGTATCGGTCGA  -0.806 log2 normalized intensity
2. CTCTGTATTGTAAAAGAAAGTGAGCAGGCAGCCTAGGGAGATTAGAGTATCGGTCGA  -0.689 log2 normalized intensity
3. CTTGGCACTTAGCACAAGTGACTATTCTGGGCCTAGGGAGATTAGAGTATCGGTCGA  0.0244 log2 normalized intensity
4. AGGCAAAGGTGTCAGGACCTTTCTTTATGGGCCTAGGGAGATTAGAGTATCGGTCGA  0.451 log2 normalized intensity
5. TTCTTTTTGAAGCAAAGCCTTTGAGCAGATGCCTAGGGAGATTAGAGTATCGGTCGA  0.807 log2 normalized intensity
6. CTTTTGAGTTTCTACCATAGACCCTGTTGGGCCTAGGGAGATTAGAGTATCGGTCGA  0.898 log2 normalized intensity
7. CAATGTGACTGGAGCAGAGCGATCAAAGGTGCCTAGGGAGATTAGAGTATCGGTCGA  1.37 log2 normalized intensity
8. CTGACCTCTTTTGGATTTTTCCATATCTGTGCCTAGGGAGATTAGAGTATCGGTCGA  1.57 log2 normalized intensity
9. ATCAAAGGCTTCTAGAAGAGGTTAAAGACCGCCTAGGGAGATTAGAGTATCGGTCGA  1.58 log2 normalized intensity
10. GAGTGACCTGGTATTGCAAGTATTTCACCCGCCTAGGGAGATTAGAGTATCGGTCGA  1.59 log2 normalized intensity
11. TCCTTTTCTTTCACATACAAAATTTACTTTGCCTAGGGAGATTAGAGTATCGGTCGA  1.75 log2 normalized intensity
12. TGGGGACCTTTGGGCTCTGACCCGAAGGGTGCCTAGGGAGATTAGAGTATCGGTCGA  2.6 log2 normalized intensity
13. CCCCAAAAACTTGGACTCTATAGCCTATGCGCCTAGGGAGATTAGAGTATCGGTCGA  2.66 log2 normalized intensity
14. CCCCCGGCTCTACGCAAGTGGTACCTCCCGGCCTAGGGAGATTAGAGTATCGGTCGA  2.76 log2 normalized intensity
15. CTAACCAGCTCTATCAGTCTGGGTCCAGTCGCCTAGGGAGATTAGAGTATCGGTCGA  2.82 log2 normalized intensity
16. CATTCTCTAATCAGGTCGCTGCCTGCCCCTGCCTAGGGAGATTAGAGTATCGGTCGA  3.39 log2 normalized intensity
17. GACCTCTGCCCTTCCACCCACTTTATCTTCGCCTAGGGAGATTAGAGTATCGGTCGA  3.59 log2 normalized intensity
18. GATAACATCTGGACTTTACACAGACCTTTAGCCTAGGGAGATTAGAGTATCGGTCGA  4.07 log2 normalized intensity
19. AGTCTCAAAGGTCAGATGACAGAATTGGTCGCCTAGGGAGATTAGAGTATCGGTCGA  4.15 log2 normalized intensity
20. CCCCTTCTGTTTCCAGAAATCTGACCTCTGGCCTAGGGAGATTAGAGTATCGGTCGA  5.06 log2 normalized intensity
21. CTATGACCTTTCACCTTTTAGCTTGGCATGGCCTAGGGAGATTAGAGTATCGGTCGA  5.08 log2 normalized intensity
22. TTCACCTTTCGCCCTTTGTCCTATGACTCTGCCTAGGGAGATTAGAGTATCGGTCGA  5.44 log2 normalized intensity
23. CTCTTTAGGCTGGACTCTGACCCATTCCTTGCCTAGGGAGATTAGAGTATCGGTCGA  5.82 log2 normalized intensity
24. GTTCTATGGGATGACCTTTGAGCAATAGGAGCCTAGGGAGATTAGAGTATCGGTCGA  6.05 log2 normalized intensity
25. CTGAGGTTAAAGTCCACATTCTTTAGCATAGCCTAGGGAGATTAGAGTATCGGTCGA  6.12 log2 normalized intensity
26. GCAGAAGGTGTTTCAGATGGACCAAAGGTCGCCTAGGGAGATTAGAGTATCGGTCGA  6.13 log2 normalized intensity
27. TGGTACTATGACCTTTCACCTTTTAGCTTGGCCTAGGGAGATTAGAGTATCGGTCGA  6.25 log2 normalized intensity
28. GAGGCTGAAGTGAAGTTACAAAGGTCACACGCCTAGGGAGATTAGAGTATCGGTCGA  6.46 log2 normalized intensity
29. CAGCAACACTCTACTACTTGACCTTTGAAAGCCTAGGGAGATTAGAGTATCGGTCGA  6.62 log2 normalized intensity
30. ACACAAACTATGACCTTTGAAACTTACATTGCCTAGGGAGATTAGAGTATCGGTCGA  6.68 log2 normalized intensity
31. AGCTGACGCCCCACCCCCTCCACCCCTGCCGCCTAGGGAGATTAGAGTATCGGTCGA  6.68 log2 normalized intensity
32. AAGGGCTGAGGTTAAAGTCCACATTCTTTAGCCTAGGGAGATTAGAGTATCGGTCGA  6.82 log2 normalized intensity
33. GGGCGAGAGAGTTCTATGGGATGACCTTTGGCCTAGGGAGATTAGAGTATCGGTCGA  6.82 log2 normalized intensity
34. TACATTTTGCTCTGTTGTGTCAAAGGTCACGCCTAGGGAGATTAGAGTATCGGTCGA  7 log2 normalized intensity
35. AAGCTTCACAAAGGGCTGAGGTTAAAGTCCGCCTAGGGAGATTAGAGTATCGGTCGA  7.44 log2 normalized intensity
36. TGACCTGGTACTATGACCTTTCACCTTTTAGCCTAGGGAGATTAGAGTATCGGTCGA  7.78 log2 normalized intensity
37. AGCAAACACAAACTATGACCTTTGAAACTTGCCTAGGGAGATTAGAGTATCGGTCGA  7.82 log2 normalized intensity
38. ACCTTTGACCTGGTACTATGACCTTTCACCGCCTAGGGAGATTAGAGTATCGGTCGA  7.83 log2 normalized intensity
39. AGAGAGTTCTATGGGATGACCTTTGAGCAAGCCTAGGGAGATTAGAGTATCGGTCGA  7.89 log2 normalized intensity
40. TCACAAAGGGCTGAGGTTAAAGTCCACATTGCCTAGGGAGATTAGAGTATCGGTCGA  8.03 log2 normalized intensity
41. TGACAAGCAAACACAAACTATGACCTTTGAGCCTAGGGAGATTAGAGTATCGGTCGA  9.22 log2 normalized intensity
42. CCCTGCCACTCTTTTTTAGACTTTGACCTCGCCTAGGGAGATTAGAGTATCGGTCGA  10.2 log2 normalized intensity
